Source: PubChem (National Center for Advancing Translational Sciences (NCATS))
An excerpt weighted towards active compounds, which were near 3% of everything screened.
ClpP mod: qHTS Assay for Activators of ClpP | ATP-dependent Clp protease proteolytic subunit (Bacillus subtilis (strain 168)), P80244 | purified B. subtilis ClpP, FRET peptide cleavage, 20 min | Potency, µM (highest dose often 57.5 µM) | 1.9% of 340,000 active; active = well fitted falling curve with a large enough effect; inconclusive = small, poorly fitted or top-dose-only effect; inactive = no such curve, though single readings can be large or run the other way; note: the source files actives as falling curves though it sought activators and does not explain the sign; nearly all actives have a fitted effect of over 65% in size
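ClpP 10 microg/mL final, pH 8 Tris/KCl buffer with BSA, glycerol, Tween-20; compound pinned in; FRET-FV substrate; RT 20 min; Ex320/Em430; ΔFRET vs ADEP 5.8 microM, DMSO, no enzyme.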
hERG WT inh: qHTS for Inhibitors of KCHN2 3.1: Wildtype qHTS. activity change, % at 1.84 µM. U2OS, BacMam KCNH2, thallium flux FluxOr; active compounds read low. 0.37% of 340,000 active. AID 720551, 2013;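 active = maximum activity change below -70%; inconclusive = maximum activity change between -70% and -50%; inactive = maximum activity change above -50%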
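U2OS cells transduced with wild-type KCNH2 virus are loaded with FluxOr dye for 45 min, and thallium flux is measured in kinetic reads before and after stimulation buffer. Rate constants are normalized to DMSO controls.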
12-LOX inh: Primary qHTS assay for inhibitors of human arachidonate 12S-lipoxygenase (ALOX12): Round 2 | Polyunsaturated fatty acid lipoxygenase ALOX12 (Homo sapiens), P18054 | purified 12hLO, xylenol orange hydroperoxide absorbance | Potency, µM (highest dose often 108 µM), most hits filed as inhibitors | 1.1% of 580,000 active | AID 1671190, 2021; active = well fitted inhibition curve with a large enough effect; inconclusive = small, poorly fitted or top-dose-only effect, or another doubt; inactive = no such curve, though single readings can be large or run the other way
Target sequence (P18054 whole entry, looked up): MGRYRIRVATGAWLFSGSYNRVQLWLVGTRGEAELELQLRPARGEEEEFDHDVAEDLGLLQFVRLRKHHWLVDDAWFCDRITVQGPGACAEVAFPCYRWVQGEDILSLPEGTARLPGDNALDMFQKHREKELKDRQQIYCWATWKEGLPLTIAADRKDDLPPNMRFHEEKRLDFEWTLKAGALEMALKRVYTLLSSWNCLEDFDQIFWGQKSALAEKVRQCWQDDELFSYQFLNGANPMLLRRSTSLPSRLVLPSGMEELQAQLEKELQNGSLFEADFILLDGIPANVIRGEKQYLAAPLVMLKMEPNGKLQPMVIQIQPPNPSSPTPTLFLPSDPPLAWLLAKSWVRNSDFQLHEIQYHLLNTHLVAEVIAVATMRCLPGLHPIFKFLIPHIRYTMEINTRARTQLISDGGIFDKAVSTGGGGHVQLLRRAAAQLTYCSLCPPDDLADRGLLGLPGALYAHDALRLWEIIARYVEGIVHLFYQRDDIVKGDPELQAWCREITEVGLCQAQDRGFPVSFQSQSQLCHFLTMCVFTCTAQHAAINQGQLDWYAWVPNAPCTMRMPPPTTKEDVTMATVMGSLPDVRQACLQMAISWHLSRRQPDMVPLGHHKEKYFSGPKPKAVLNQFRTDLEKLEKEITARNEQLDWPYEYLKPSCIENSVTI
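Purified human 12hLO (150 nM final) in 25 mM Hepes, 0.01% Triton X-100, pH 7.0 was preincubated 15 min at room temperature with compound. Then 40 uM arachidonic acid was added, 30 min. Hydroperoxide was read by Fe-XO absorbance ratio 573/405 nm.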
BCR signal inh: qHTS Assay to Find Inhibitors of Chronic Active B-Cell Receptor Signaling | Potency, µM (highest dose often 46.1 µM), actives largely listed as inhibitors | ABC-DLBCL IkBa-CBG/CBR reporter, luminescence ratio, 4 h | 0.05% of 340,000 active; active = well fitted inhibition curve with a large enough effect in the signal ratio, with a control signal flat, not every such curve was filed as active; inconclusive = small, poorly fitted or top-dose-only effect, or effect the other way, or a change in a side signal; the % refers to the signal ratio
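TMD8 ABC-DLBCL cells carrying doxycycline-inducible green luciferase fused to IkappaBalpha plus unfused red luciferase were exposed to compounds (up to 46 uM) for 4 hrs at 37C. Activity came from the overlap-corrected green/red luminescence ratio.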
LDHA block: qHTS assay for inhibitors of human lactate dehydrogenase | L-lactate dehydrogenase A chain (Homo sapiens), P00338 | purified LDHA, NADH/diaphorase-resazurin fluorescence; active compounds read low | activity change, % (values are at about 110 or 230 µM) | 0.15% of 480,000 active; in the data active = activity change below about -30%; inconclusive = mostly about -25% to -30%
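LDH5 2 nM; NADH 0.06 mM, pyruvate 0.2 mM; 200 mM Tris pH 7.4, EDTA, Tween-20; 5 min RT. Detection: diaphorase 0.133 mg/mL + resazurin 37 µM, fluorescence ex540/em590 at 0 and 20 min; normalized to enzyme-free and DMSO wells.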
KCNH2 3.1 block: qHTS for Inhibitors of KCHN2 3.1: Mutant qHTS; U2OS KCNH2 3.1, thallium flux FluxOr; active compounds read low; activity change, % (tested at about 1.8 µM); 0.95% of 340,000 active; AID 720553, 2013;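 active = maximum activity change below -70%; inconclusive = maximum activity change from -70% to -50%; inactive = maximum activity change above -50%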;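 note: thallium influx rate constant from kinetic fluorescence after stimulation buffer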
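Thallium flux via FluxOr fluorescence (Red40 quencher, 45 min loading) in U2OS cells virally expressing the KCNH2 3.1 isoform (1.77 x 10^8 /mL virus, overnight at 37 C). Rate constants from 2-min kinetic reads post-stimulation, normalised to positive and negative controls.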
Numbers stand for hits; i = inactive; ? = inconclusive; nt = not tested or not shown.

SMILES	ClpP mod	hERG WT inh	12-LOX inh	BCR signal inh	LDHA block	KCNH2 3.1 block
COC(=O)C1CCN(CC(=O)Nc2ccc3c(c2)OCCO3)CC1	nt	i	i	?	i	i
CC1CC(C)CN(C(=O)c2cc3c(=O)n4ccccc4nc3s2)C1 (stereo not given)	nt	i	i	i	i	i
FC(F)(F)c1nnc2sc(-c3cccs3)nn12	28µM	i	i	i	i	i
CC(C)(C)OC(=O)NC1CCCN(Cc2cccs2)C1 (stereo not given)	nt	nt	?	nt	i	nt
CC(C)c1ccc(C(=O)NCc2cccc(CNC(=O)c3ccc(C(C)C)cc3)c2)cc1	nt	nt	?	nt	i	nt
Clc1cccc(C2Nc3cccc4cccc(c34)N2)c1	nt	i	3.5µM	i	i	i
COc1cc(C=Nc2ccccc2C(=O)Nc2ccccc2)cc(OC)c1OC	25µM	i	i	i	i	i
CNC(=O)CCn1ncc2cc(OCc3ccccc3-c3cccc(NC(C)=O)c3)ccc21	nt	nt	i	nt	nt	nt
Cc1c(NC(=O)COC(=O)c2ccc[nH]c2=O)c(=O)n(-c2ccccc2)n1C	18µM	i	?	i	i	i
O=C(CN1C(=O)NC(c2ccc(Cl)cc2)C2=C1COC2=O)Nc1ccc(F)c(Cl)c1 (stereo not given)	nt	nt	7.9µM	nt	nt	nt
CCc1cc(Cn2nc(-c3ccccc3)cc2C(=O)NCc2cccs2)on1	i	i	8.9µM	i	i	i
O=C(C1CC=CC1)N1CC(F)(F)C[C@H]1c1nc(-c2ncccn2)no1	nt	nt	i	nt	nt	nt
O=C(Nc1nc(-c2ccccc2)cs1)c1ccc2c(c1)S(=O)(=O)c1ccccc1C2=O	i	i	i	i	i	i
O=C(O)c1[nH]c2ccc([N+](=O)[O-])cc2c1-c1ccccc1	i	i	?	i	i	-194
CCN(CC)S(=O)(=O)c1ccc(=O)n(Cc2ncc(-c3ccccc3)o2)c1	nt	nt	i	nt	i	nt
Cc1cccc(OCC(=O)NCC(C)(C)N2CCOCC2)c1	i	i	i	i	i	-153
Cn1c(-c2ccc(-c3ccccc3)cc2)c[nH]c1=S	12.6µM	i	39.8µM	?	i	i
O=C(c1ccc2c(c1)OCO2)N1CCC(c2nc3c(nnn3Cc3cccc(Cl)c3)c(=O)[nH]2)CC1	nt	nt	13µM	nt	i	nt
COc1c(C)cc(N)cc1C	nt	nt	i	nt	i	nt
Cc1oc(-c2ccccc2Cl)nc1CS(=O)CC(=O)NC1CC1 (stereo not given)	i	-261	i	i	i	i
Cc1ccc(S(=O)(=O)N(C)C)cc1NC(=O)c1ccc2ccccc2n1	i	i	i	i	i	i
COc1ccc(C[C@](C)(N)C(=O)O)cc1OC	i	i	?	23.1µM	i	i
N#Cc1ccccc1O	nt	nt	?	nt	i	nt
CCCCC/C=C/CC(=O)OC	nt	nt	i	nt	nt	nt
COC(=O)C1=C(C)N(c2cc(C)cc(C)c2)/C(=C/c2ccco2)C1=O	nt	i	i	?	i	i
SMILES	ClpP mod	hERG WT inh	12-LOX inh	BCR signal inh	LDHA block	KCNH2 3.1 block
Cc1ccc(C=Nc2ccccc2C(N)=O)s1	8.9µM	i	i	?	i	i
COc1ccc(-n2c(N)c(C(=O)NCc3ccco3)c3nc4ccccc4nc32)c(OC)c1	11µM	i	i	?	i	i
COc1ccc(CC(=O)Nc2ccc(C(=O)Nc3ccccc3C(=O)O)cc2)cc1OC	nt	i	i	?	-37	i
O=C(Nc1ccccc1C(=O)NCc1ccco1)NC1CCCCC1	20µM	i	i	i	i	i
Cn1c(=O)c2c(nc(N3CCOCC3)n2Cc2cccc(C(F)(F)F)c2)n(C)c1=O	nt	nt	i	nt	i	nt
Cc1ccccc1C(=O)OCC1CCC[N+]2(C)CCCCC12 (stereo not given)	nt	nt	28µM	nt	i	nt
O=C(Cc1ccc(Cl)cc1)N/N=C/c1ccc(O)c(O)c1	i	i	14µM	nt	i	i
CCCSc1oc(-c2ccco2)nc1S(=O)(=O)c1ccc(C)cc1	nt	i	?	i	i	i
CN1C(=S)SC(N(O)C(=O)Nc2ccccc2)C1(C)C (stereo not given)	i	i	i	i	i	i
COc1ccc(-c2cc(N3CCCC(NC(=O)c4cccc(OC)c4)C3)n[nH]2)cc1 (stereo not given)	nt	nt	i	nt	nt	nt
CCCNC(=S)Nc1cccc(C(F)(F)F)c1	i	i	i	i	i	i
COc1ccccc1C(=O)Nc1ccnn1C1CCN(C/C=C/c2ccc(F)cc2)CC1	i	-123.0	i	i	i	-103.7
Cc1cc(C)nc(NS(=O)(=O)c2ccc(NC(=O)c3cc(-c4ccccc4)nc4ccccc34)cc2)n1	i	i	i	i	i	i
O=C(Nc1ccccc1C(F)(F)F)c1ccccc1	nt	nt	i	nt	i	nt
COC(=O)CNC(=O)c1cccc2c(=O)c(C)c(-c3ccccc3)oc12	nt	nt	i	nt	i	nt
COc1ccc(C(=O)NNC(=O)OC(C)(C)C)cc1	i	i	i	i	i	i
C=CCOC(=O)COc1ccc2c(C)c(C)c(=O)oc2c1	13µM	i	i	i	i	i
CC(=O)N1N=C(c2ccc(Br)cc2)OC1(C)CC(=O)Nc1ccccc1 (stereo not given)	25µM	i	?	i	i	i
Cn1nnc(NC(=S)NC(=O)c2cccs2)n1	i	i	?	i	i	i
COc1cc2c(C#N)c(N3CCCC3)nc(N)c2c(N)n1	i	i	i	?	i	i
COc1ccc(NC(=O)COc2coc(CN3CCN(c4ccccc4)CC3)cc2=O)cc1	28.2µM	i	i	i	i	i
O=C(Cc1ccc(Cl)cc1)Nc1ccc(-c2nnc(-c3ccco3)o2)cc1	32µM	i	i	?	i	i
Cc1ccc(C)c(NC(=O)C2=Cc3sc4c(c3CS2)CCCC4)c1	nt	nt	18µM	nt	i	nt
O=C(CCl)NCCNC(=O)c1cc(OCC(F)(F)F)ccc1OCC(F)(F)F	nt	i	i	i	i	i
O=C(O)c1ccccc1C(=O)N[C@H]1CO[C@H]2[C@@H]1OC[C@@H]2n1nnnc1Oc1ccc(-n2ccnc2)cc1	nt	nt	i	nt	nt	nt
SMILES	ClpP mod	hERG WT inh	12-LOX inh	BCR signal inh	LDHA block	KCNH2 3.1 block
COc1ccc(C(=O)NC(NC(=S)Nc2ccc(S(N)(=O)=O)cc2)C(Cl)(Cl)Cl)cc1 (stereo not given)	i	i	i	i	-34	i
CC1CC(C)(C)NC(C)c2ccccc21 (stereo not given)	i	i	i	?	i	i
COc1cccc(NC(=O)CN2C(=O)COc3ccc(S(=O)(=O)N4CCOCC4)cc32)c1	i	i	i	i	i	i
CCCCCCCNC(=O)C1(CC2CC(c3cccc(Br)c3)=NO2)CCN(C(=O)Cc2ccc(F)cc2)CC1 (stereo not given)	i	i	nt	i	i	i
Fc1ccc(-n2nnc(-c3cccnc3Cl)n2)cc1	i	nt	i	i	i	nt
CCN1CCN(CCCNC(=O)Cn2c(-c3cccs3)cc3ccccc32)CC1	10µM	nt	i	nt	i	nt
O=C(NN1C(=O)/C(=C/C=C/c2ccccc2)SC1=S)c1ccncc1	nt	i	?	?	i	i
Cc1ccc(NCCC(=O)c2cccc([N+](=O)[O-])c2)c(C)c1	i	i	i	i	i	?
